Measured values taken from PubChem BioAssay (NCATS).
Results filed as inconclusive are left out. A call without a number means that no potency is given here. Calls of active or inactive are those of the source. Unless noted, calls follow the shape of the full dose curve. Numbered stars: 1 amine (or outer) side, 2 acyl side, 3 side chain; on linkers, the order of the positions; unused ones are H or OH. Bridge positions count the residues as written; N and C are the ends. Square brackets hold non-standard residues; d marks the D form. Peptide text beside a SMILES is read from it. * marks the point of attachment. ξ: configuration not given here. ξhTyr(3S-OH,4S-OH,3'-OSO3H) = NC(C(=O)O)[C@H](O)[C@@H](O)c1ccc(O)c(OS(=O)(=O)O)c1; Orn(4R-OH,5R-OH) = O=C([C@H](C[C@@H](O)[C@@H](O)N[*:3])N[*:1])[*:2]; X2 = CCCCCOc1ccc(-c2cc(-c3ccc(C(=O)*)cc3)no2)cc1; X3 = C[C@H]1CN([*:1])C(C(=O)[*:2])[C@H]1O; ξGln(3R-OH) = NC(=O)C[C@@H](O)C(N)C(=O)O; ξPro(4R-OH) = O=C(O)C1C[C@@H](O)CN1; ξThr(3R) = C[C@@H](O)C(N)C(=O)O

System: not listed separately
Experiment: qHTS for Inhibitors of the Functional Ribonucleoprotein Complex (vRNP) of Lassa (LASV) Arenavirus: Viability assay - alamar blue signal for LASV Primary Screen (AID 1347083; calls by dose curve; tested in HEK293 reporter line; also: nearly all actives have a fitted effect of over 80% in size; also: potency is read from the fitted curve at half-maximal effect)
Settings: cell viability, alamar blue fluorescence (LASV minigenome counter-screen); series mostly up to 57.5 µM

With `CC1(C)Cc2c(sc(NC(=S)NC(=O)c3ccccc3)c2C(=O)O)CO1` as the compound, how does the Potency read?
The Potency was 21.7 µM (active).

For `Nc1nc(=O)n([C@H]2C[C@H](O)[C@@H](CO)O2)cc1F`, which Potency is on record?
The Potency was 0.769 µM (active).

For `CCCCCCCCCCCC1=C(O)C(=O)C=C(O)C1=O`, which Potency is on record?
The Potency was 4.85 µM (active).

For `CC=CCC(C)C(O)C1C(=O)NC(CC)C(=O)N(C)CC(=O)N(C)C(CC(C)C)C(=O)NC(C(C)C)C(=O)N(C)C(CC(C)C)C(=O)NC(C)C(=O)NC(C)C(=O)N(C)C(CC(C)C)C(=O)N(C)C(CC(C)C)C(=O)N(C)C(C(C)C)C(=O)N1C` (stereo not drawn), which Potency is on record?
Its Potency is “inactive”.

Which Potency does the source give for `NC(=O)c1ccc2nc(-c3ccc(Oc4ccc(Cl)cc4)cc3)[nH]c2c1` here?
The Potency was 0.769 µM (active).

System: not listed separately
Experiment: qHTS for Inhibitors of the Functional Ribonucleoprotein Complex (vRNP) of Lymphocytic Choriomeningitis Arenaviruses (LCMV): Viability assay - alamar blue signal for LCMV Primary Screen (AID 1347085; calls by dose curve; tested in HEK293 reporter line; also: nearly all actives have a fitted effect of over 80% in size; also: potency is read from the fitted curve at half-maximal effect)
Settings: alamar blue viability counter-screen, LCMV vRNP screen cells; series mostly up to 57.5 µM

With `CC1(C)Cc2c(sc(NC(=S)NC(=O)c3ccccc3)c2C(=O)O)CO1` as the compound, how does the Potency read?
The Potency was 38.5 µM (active).

With `c1cc(OCCN2CCCCC2)cc(-c2n[nH]c3ccc(-c4ncn[nH]4)cc23)c1` as the compound, how does the Potency read?
The Potency was “inactive”.

Which Potency does the source give for `Nc1nc(=O)n([C@H]2C[C@H](O)[C@@H](CO)O2)cc1F` here?
Its Potency is 1.93 µM (active).

Which Potency does the source give for `CC(=O)O[C@]1(C(C)=O)CC[C@H]2[C@@H]3C=C(Cl)C4=CC(=O)[C@@H]5C[C@H]5[C@]4(C)[C@@H]3CC[C@@]21C` here?
Its Potency is 24.3 µM (active).

With `CN(C)CCOc1cc(-c2cn[nH]c2)ccc1NC(=O)C1COc2ccccc2O1` (stereo not drawn) as the compound, how does the Potency read?
Its Potency is 27.3 µM (active).

Which Potency does the source give for `O=C(Nc1ccccc1)Nc1ccc(-c2ccc(C(=O)[C@H]3CCC[C@H]3C(=O)O)cc2)cc1` here?
Its Potency is “inactive”.

Molecular target: Nucleoprotein (Lymphocytic choriomeningitis virus (strain Armstrong)) (UniProt P09992)
Experiment: qHTS for Inhibitors of the Functional Ribonucleoprotein Complex (vRNP) of Lymphocytic Choriomeningitis Arenaviruses (LCMV): LCMV Primary Screen - GLuc reporter signal (AID 1347086); also: nearly all actives have a fitted effect of over 70% in size; also: potency is read from the fitted curve at half-maximal effect
Settings: LCMV minigenome vRNP cell assay, Gaussia luciferase reporter; series mostly up to 57.5 µM

Nucleoprotein (Lymphocytic choriomeningitis virus (strain Armstrong)), sequence (P09992 whole entry, looked up): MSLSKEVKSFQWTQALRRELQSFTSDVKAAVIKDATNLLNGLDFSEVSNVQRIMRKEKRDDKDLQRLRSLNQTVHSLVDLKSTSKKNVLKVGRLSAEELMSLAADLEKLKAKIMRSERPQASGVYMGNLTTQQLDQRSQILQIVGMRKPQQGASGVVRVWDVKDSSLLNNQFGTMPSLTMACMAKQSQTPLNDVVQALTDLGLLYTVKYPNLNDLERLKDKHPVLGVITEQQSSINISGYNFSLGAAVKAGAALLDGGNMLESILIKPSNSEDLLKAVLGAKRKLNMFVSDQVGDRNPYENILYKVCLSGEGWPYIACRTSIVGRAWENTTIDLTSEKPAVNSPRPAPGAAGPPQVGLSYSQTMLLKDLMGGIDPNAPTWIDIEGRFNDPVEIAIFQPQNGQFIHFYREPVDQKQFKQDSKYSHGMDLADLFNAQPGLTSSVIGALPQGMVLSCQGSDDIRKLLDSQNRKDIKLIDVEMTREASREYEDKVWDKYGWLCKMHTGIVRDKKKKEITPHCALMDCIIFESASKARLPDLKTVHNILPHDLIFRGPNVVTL

With `Cc1c(C)n(Cc2ccc(-c3ccccc3C(=O)O)cc2)c2ccc(C(=O)N[C@@H](C)c3ccc([N+](=O)[O-])cc3)cc12` as the compound, how does the Potency read?
Its Potency is 4.85 µM (active).

Which Potency does the source give for `CC=CCC(C)C(O)C1C(=O)NC(CC)C(=O)N(C)CC(=O)N(C)C(CC(C)C)C(=O)NC(C(C)C)C(=O)N(C)C(CC(C)C)C(=O)NC(C)C(=O)NC(C)C(=O)N(C)C(CC(C)C)C(=O)N(C)C(CC(C)C)C(=O)N(C)C(C(C)C)C(=O)N1C` (stereo not drawn) here?
The Potency was 13.7 µM (active).

With `NC(=O)c1ccc2nc(-c3ccc(Oc4ccc(Cl)cc4)cc3)[nH]c2c1` as the compound, how does the Potency read?
The Potency was “inactive”.

System: not listed separately
Experiment: Primary qHTS for inhibitors of SARS-S pseudo-typed particle cell entry (AID 1479145); also: nearly all actives have a fitted effect of over 45% in size
Settings: SARS-S pseudotyped particle cell entry, luciferase reporter; series mostly up to 57.1 µM

For `COc1ccc2c3c1O[C@H]1C[C@@H](O)C=C[C@@]31CCN(C)C2`, which Potency is on record?
Its Potency is “inactive”.

With `CCc1c(Cl)c(O)c(Cl)c(O)c1C(=O)O[C@H]1[C@H](O)[C@H](OC)[C@H](OC/C2=C\C=C\C[C@H](O)/C(C)=C\[C@H](CC)[C@@H](O[C@@H]3OC(C)(C)[C@@H](OC(=O)C(C)C)[C@H](O)[C@@H]3O)/C(C)=C/C(C)=C/C[C@@H]([C@@H](C)O)OC2=O)O[C@@H]1C` as the compound, how does the Potency read?
The Potency was “inactive”.

Which Potency does the source give for `CC(=O)OC(C)(C)/C=C/C(=O)[C@](C)(O)[C@H]1C(O)C[C@@]2(C)[C@@H]3CC=C4[C@@H](C=C(O[C@@H]5O[C@H](CO)[C@@H](O)[C@H](O)[C@H]5O)C(=O)C4(C)C)[C@]3(C)C(=O)C[C@]12C` (stereo partly drawn) here?
The Potency was “inactive”.

With `CCCCCOc1ccc(-c2cc(-c3ccc(C(=O)N[C@H]4C[C@@H](O)[C@@H](O)NC(=O)C5[C@@H](O)[C@@H](C)CN5C(=O)C([C@H](O)CC(N)=O)NC(=O)C([C@H](O)[C@@H](O)c5ccc(O)c(OS(=O)(=O)O)c5)NC(=O)C5C[C@@H](O)CN5C(=O)C([C@@H](C)O)NC4=O)cc3)no2)cc1` (stereo partly drawn) (X2-[Orn(4R-OH,5R-OH)][ξThr(3R)][ξPro(4R-OH)][ξhTyr(3S-OH,4S-OH,3'-OSO3H)][ξGln(3R-OH)][X3]; lactam 1-C) as the compound, how does the Potency read?
Its Potency is “inactive”.

For `Cc1onc(-c2ccccc2)c1C(=O)N[C@@H]1C(=O)N2[C@@H]1SC(C)(C)[C@@H]2C(=O)O`, which Potency is on record?
The Potency was “inactive”.

Which Potency does the source give for `C[C@]12CC[C@@H]3c4ccc(OC(=O)c5ccccc5)cc4CC[C@H]3[C@@H]1CC[C@@H]2O` here?
The Potency was “inactive”.

With `CCOc1nc2cccc(C(=O)OCc3oc(=O)oc3C)c2n1Cc1ccc(-c2ccccc2-c2noc(O)n2)cc1` as the compound, how does the Potency read?
The Potency was “inactive”.

Which Potency does the source give for `CCC(=O)NS(=O)(=O)c1ccc(-c2c(-c3ccccc3)noc2C)cc1` here?
Its Potency is “inactive”.

With `COC(=O)N(C)c1c(N)nc(-c2nn(Cc3ccccc3F)c3ncccc23)nc1N` as the compound, how does the Potency read?
The Potency was “inactive”.

Which Potency does the source give for `CCc1ccc(Cc2ccc3c(c2)[C@]2(OC3)O[C@H](CO)[C@@H](O)[C@H](O)[C@H]2O)cc1` here?
Its Potency is “inactive”.

System: not listed separately
Experiment: Primary qHTS for Huh7 cytotoxicity: counterscreen for inhibitors of MERS-S pseudotyped particle cell entry (AID 1479147)
Settings: cell viability read-out; series mostly up to 57.1 µM

For `CCN(CC)CCOCCOC(=O)C(CC)(CC)c1ccccc1`, which outcome is on record?
The outcome was “inactive”.

With `COc1ccc2c3c1O[C@H]1C[C@@H](O)C=C[C@@]31CCN(C)C2` as the compound, how does the outcome read?
Its outcome is “inactive”.

For `CCc1c(Cl)c(O)c(Cl)c(O)c1C(=O)O[C@H]1[C@H](O)[C@H](OC)[C@H](OC/C2=C\C=C\C[C@H](O)/C(C)=C\[C@H](CC)[C@@H](O[C@@H]3OC(C)(C)[C@@H](OC(=O)C(C)C)[C@H](O)[C@@H]3O)/C(C)=C/C(C)=C/C[C@@H]([C@@H](C)O)OC2=O)O[C@@H]1C`, which outcome is on record?
Its outcome is “inactive”.

With `CC(=O)OC(C)(C)/C=C/C(=O)[C@](C)(O)[C@H]1C(O)C[C@@]2(C)[C@@H]3CC=C4[C@@H](C=C(O[C@@H]5O[C@H](CO)[C@@H](O)[C@H](O)[C@H]5O)C(=O)C4(C)C)[C@]3(C)C(=O)C[C@]12C` (stereo partly drawn) as the compound, how does the outcome read?
The outcome was “inactive [at 15.3 µM]”.

For `CCCCCOc1ccc(-c2cc(-c3ccc(C(=O)N[C@H]4C[C@@H](O)[C@@H](O)NC(=O)C5[C@@H](O)[C@@H](C)CN5C(=O)C([C@H](O)CC(N)=O)NC(=O)C([C@H](O)[C@@H](O)c5ccc(O)c(OS(=O)(=O)O)c5)NC(=O)C5C[C@@H](O)CN5C(=O)C([C@@H](C)O)NC4=O)cc3)no2)cc1` (stereo partly drawn) (X2-[Orn(4R-OH,5R-OH)][ξThr(3R)][ξPro(4R-OH)][ξhTyr(3S-OH,4S-OH,3'-OSO3H)][ξGln(3R-OH)][X3]; lactam 1-C), which outcome is on record?
Its outcome is “inactive [at 26.4 µM]”.

With `Cc1onc(-c2ccccc2)c1C(=O)N[C@@H]1C(=O)N2[C@@H]1SC(C)(C)[C@@H]2C(=O)O` as the compound, how does the outcome read?
Its outcome is “inactive”.

Which outcome does the source give for `C[C@]12CC[C@@H]3c4ccc(OC(=O)c5ccccc5)cc4CC[C@H]3[C@@H]1CC[C@@H]2O` here?
Its outcome is “inactive”.

With `CCOc1nc2cccc(C(=O)OCc3oc(=O)oc3C)c2n1Cc1ccc(-c2ccccc2-c2noc(O)n2)cc1` as the compound, how does the outcome read?
Its outcome is “inactive”.

Which outcome does the source give for `CCC(=O)NS(=O)(=O)c1ccc(-c2c(-c3ccccc3)noc2C)cc1` here?
Its outcome is “inactive”.

With `COC(=O)N(C)c1c(N)nc(-c2nn(Cc3ccccc3F)c3ncccc23)nc1N` as the compound, how does the outcome read?
Its outcome is “inactive”.

Which outcome does the source give for `C[C@H](O)[C@H](O)[C@H]1CNc2nc(N)[nH]c(=O)c2N1` here?
Its outcome is “inactive”.

Which outcome does the source give for `CCc1ccc(Cc2ccc3c(c2)[C@]2(OC3)O[C@H](CO)[C@@H](O)[C@H](O)[C@H]2O)cc1` here?
Its outcome is “inactive”.

Which outcome does the source give for `CCCSc1nc(N[C@@H]2C[C@H]2c2ccc(F)c(F)c2)c2nnn([C@@H]3C[C@H](OCCO)[C@@H](O)[C@H]3O)c2n1` here?
The outcome was “inactive”.

With `CC1(C)OC(=O)C(OCC2CC2)=C1c1ccc(S(C)(=O)=O)cc1` as the compound, how does the outcome read?
The outcome was “inactive”.
